Assay results published in PubChem BioAssay AID1159580 (chemical genetic matrix, 2015).
Values joined by “and” are separate entries in the source; they are usually repeats but may differ in a detail not shown here. Equal values may be shown once. About 2,000 (36%) of roughly 5,500 compounds were called active. Roughly 18% stayed inconclusive and do not appear here. Cut-off read from the data, not from the text of the source: active = normalized growth mostly below about 0.91 (no sharp cut-off); inconclusive = no clear call, values can overlap the other calls; inactive = mostly above about 0.92. The list shows a part of the results.

Assay: chemical genetic growth profiling, strain panel (AID 1159580);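 note: tested at 20 µM; growth read once vehicle control cultures reached saturation at 30 °C; 1 = growth at the plate median or of vehicle wells; lower values mean less growth of the strain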
Details: S. cerevisiae deletion strains, growth OD

Measured: normalized growth

OCc1ccccc1O
inactive: locus YAL021C, strain ccr4, active compounds read low 1.02 | locus YAL026C, strain drs2, active compounds read low 1.02 | locus YAL030W, strain snc1, active compounds read low 1 | locus YBL061C, strain skt5, active compounds read low 1.03 | locus YBR009C, strain hhf1, active compounds read low 1.02 | locus YBR021W, strain FUR4, active compounds read low 1.02 | locus YBR023C, strain chs3, active compounds read low 1.02 | locus YBR171W, strain sec66, active compounds read low 1.01 | locus YBR229C, strain ROT2, active compounds read low 1.02 | locus YBR231C, strain swc5, active compounds read low 1.03 | locus YBR279W, strain paf1, active compounds read low 1.03 | locus YCL011C, strain gbp2, active compounds read low 1.03 | locus YCL016C, strain dcc1, active compounds read low 1.02 | locus YCL029C, strain bik1, active compounds read low 0.995 | locus YCL069W, strain vba3, active compounds read low 1 | locus YCR088W, strain abp1, active compounds read low 1.04 | locus YDL005C, strain med2, active compounds read low 1.02 | locus YDL035C, strain GPR1, active compounds read low 1.02 | locus YDL040C, strain nat1, active compounds read low 1.01 | locus YDL074C, strain BRE1, active compounds read low 1.04 | locus YDL101C, strain DUN1, active compounds read low 1.02 | locus YDL134C, strain PPH21, active compounds read low 1.02 | locus YDL185W, strain tfp1, active compounds read low 0.992 | locus YDL192W, strain arf1, active compounds read low 0.991 | locus YDR001C, strain nth1, active compounds read low 1.02 | locus YDR069C, strain doa4, active compounds read low 1.03 | locus YDR101C, strain arx1, active compounds read low 0.987 | locus YDR137W, strain rgp1, active compounds read low 1.02 | locus YDR150W, strain NUM1, active compounds read low 1.02 | locus YDR159W, strain sac3, active compounds read low 1.05 | locus YDR162C, strain NBP2, active compounds read low 1 | locus YDR195W, strain ref2 1.02 | locus YDR297W, strain sur2, active compounds read low 1.02 | locus YDR318W, strain mcm21, active compounds read low 0.992 | locus YDR334W, strain swr1, active compounds read low 1.03 | locus YDR335W, strain msn5, active compounds read low 1.03 | locus YDR388W, active compounds read low 0.991 | locus YDR392W, strain spt3, active compounds read low 1.03 | locus YDR502C, strain sam2, active compounds read low 0.988 | locus YEL003W, strain gim4, active compounds read low 1.02 | locus YEL037C, strain rad23, active compounds read low 1 | locus YEL061C, strain CIN8 (second series), active compounds read low 1.01 | locus YEL061C, strain CIN8, active compounds read low 1.01 | locus YER015W, strain faa2, active compounds read low 0.998 | locus YER016W, strain bim1, active compounds read low 1.03 | locus YER110C, active compounds read low 0.995 | locus YER111C, strain swi4, active compounds read low 0.997 | locus YER155C, strain BEM2 (second series), active compounds read low 1.05 | locus YER155C, strain BEM2, active compounds read low 1.02 | locus YER167W, strain BCK2, active compounds read low 1.01 | locus YFR010W, strain ubp6, active compounds read low 1.02 | locus YGL078C, strain dbp3, active compounds read low 0.978 | locus YGL086W, strain mad1, active compounds read low 1.01 | locus YGL167C, strain pmr1, active compounds read low 1.02 | locus YGL173C, strain kem1, active compounds read low 1.02 | locus YGL227W, strain vid30, active compounds read low 1.03 | locus YGL240W, strain doc1, active compounds read low 1.05 | locus YGL248W, strain PDE1, active compounds read low 1.02 | locus YGL253W, strain hxk2, active compounds read low 1.02 | locus YGR135W, strain pre9, active compounds read low 0.982 | locus YGR252W, strain gcn5, active compounds read low 0.994 | locus YHR013C, strain ard1, active compounds read low 1.06 | locus YHR027C, strain rpn1, active compounds read low 1.02 | locus YHR030C, strain SLT2, active compounds read low 1.01 and 1.09 | locus YHR079C, strain IRE1 (second series), active compounds read low 0.977 | locus YHR079C, strain IRE1, active compounds read low 1.09 | locus YHR094C, strain hxt1, active compounds read low 0.982 | locus YHR129C, strain ARP1, active compounds read low 1.02 | locus YHR142W, strain chs7, active compounds read low 1.03 | locus YHR200W, strain rpn10, active compounds read low 0.995 | locus YIL066C, strain RNR3, active compounds read low 1.02 | locus YIL073C, strain SPO22, active compounds read low 0.949 | locus YIL125W, strain kgd1, active compounds read low 0.993 | locus YIR030C, strain dcg1, active compounds read low 0.989 | locus YJL092W, strain hpr5, active compounds read low 1.02 | locus YJL095W, strain BCK1 (second series), active compounds read low 1.02 | locus YJL095W, strain BCK1, active compounds read low 1.02 and 1.04 | locus YJL115W, strain asf1, active compounds read low 1.03 | locus YJL129C, strain trk1, active compounds read low 1.01 | locus YJL134W, strain LCB3, active compounds read low 1.02 | locus YJL154C, strain vps35, active compounds read low 1.02 | locus YJL164C, strain tpk1, active compounds read low 1.02 | locus YJL166W, strain qcr8, active compounds read low 1.02 | locus YJL168C, strain set2, active compounds read low 0.99 | locus YJL187C, strain SWE1 (second series), active compounds read low 1.02 | locus YJR043C, strain POL32, active compounds read low 1.02 | locus YJR066W, strain TOR1, active compounds read low 1.01 | locus YJR075W, strain HOC1, active compounds read low 1.02 | locus YKL009W, strain mrt4, active compounds read low 0.988
